Experimental data from PubChem BioAssay AID602474 (National Center for Advancing Translational Sciences (NCATS), 2012).
Results filed as inconclusive are left out. Values without a mark were called inactive. The source made the active and inactive calls. Calls follow the shape of the dose curve; as a rule, active = well fitted inhibition curve with a large enough effect; inconclusive = small, poorly fitted or top-dose-only effect; inactive = no such curve, though single readings can be large or run the other way.

target: Luciferin 4-monooxygenase (Photinus pyralis) (UniProt P08659); assay: FLuc inhibitory activity for the follow-up compounds in a biochemical assay with a commercial detection reagent - BriteliteTM Plus (PerkinElmer); settings: purified FLuc, Britelite Plus luminescence; series mostly up to 38.3 µM; activity change, negative = inhibition: at the top concentration
Sequence (P08659 whole entry, looked up): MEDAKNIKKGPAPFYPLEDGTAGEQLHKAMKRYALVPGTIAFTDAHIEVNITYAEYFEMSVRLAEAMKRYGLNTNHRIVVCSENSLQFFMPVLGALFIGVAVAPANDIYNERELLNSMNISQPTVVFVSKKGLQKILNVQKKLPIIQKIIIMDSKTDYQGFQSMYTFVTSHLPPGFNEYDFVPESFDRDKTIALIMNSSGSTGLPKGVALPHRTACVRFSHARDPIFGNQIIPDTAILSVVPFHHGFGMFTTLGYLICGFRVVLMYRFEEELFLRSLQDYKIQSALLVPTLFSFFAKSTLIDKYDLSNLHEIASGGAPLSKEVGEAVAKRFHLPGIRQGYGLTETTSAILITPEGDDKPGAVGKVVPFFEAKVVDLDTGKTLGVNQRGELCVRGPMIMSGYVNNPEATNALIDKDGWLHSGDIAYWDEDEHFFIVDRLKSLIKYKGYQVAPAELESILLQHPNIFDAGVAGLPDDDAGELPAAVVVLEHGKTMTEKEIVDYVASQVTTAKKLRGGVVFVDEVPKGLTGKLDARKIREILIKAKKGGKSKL
Source text: NCGC Assay Overview: Firefly (Photinus pyralis) luciferase is one of the most commonly used transcriptional reporters. It is considered one of the more dynamically responsive reporters - that is, responsive to changes in reporter transcription - as it requires no post-translational modifications and is enzymatically active directly after protein synthesis (Wood, 1998). With no endogenous expression in mammalian cells and without the requirement of external excitation, it offers very little background signal, thus generally providing excellent signal to background for most assays. Previous profiling work to determine the prevalence of compounds that affect FLuc enzymatic activity (PubChem AID 411) identified that ~3% of the MLSMR library (then at ~72K) inhibited FLuc (Auld et al., 2008). […] Of the compounds identified in this profile that inhibited FLuc, 151 compounds were selected for further analysis, in an effort to better understand their mode of inhibiting FLuc. The assay described here was to determine the activity of the compounds in a FLuc assay that used a commercial formulation of detection reagent (BriteliteTM Plus; PerkinElmer).
NCGC Assay Protocol Summary: Reagents: Britelite Plus detection reagent; 50mM Tris acetate, pH 7.5; 10nM P. pyralis luciferase (Sigma #L9506) Control compounds used were two known firefly luciferase inhibitors (3-(5-(3-chlorophenyl)-1,2,4-oxadiazol-3-yl)benzoic acid and 5-(2-fluorophenyl)-3-phenyl-1,2,4-oxadiazole), and DMSO. Assay Summary: Three microliters of buffer containing firefly luciferase (final concentrations: 50mM Tris acetate, 10nM P. pyralis luciferase) are dispensed into each well of a Greiner white, solid-bottom 1536-well format plate using a flying reagent dispenser (FRD). These assay plates were then treated with 23nL of compound or DMSO using a Kalypsys pin tool, which allows for delivery of a 12-point intraplate titration of each compound to the assay plate (quantitative HTS), with final compound concentrations ranging from approximately ~38uM to 0.2nM. Three microliters of 2X Britelite Plus detection reagent was then delivered by FRD to each well. Luciferase activity was then measured using a ViewLux CCD imager (PerkinElmer), with an average exposure time of 2-30 seconds (2X binning, medium/high gain).

Compound	activity change, negative = inhibition [%]	Potency
O=C(Nc1ccccc1C(=O)O)c1cccc(C(=O)Nc2ccccc2C(=O)O)c1	-11.6	
O=C(Cc1ccc(Cl)cc1)Nc1cccc(C(=O)Nc2ccccc2C(=O)O)c1	17.1	
O=C(O)c1cccc(NC(=O)c2cccc(S(=O)(=O)Nc3cccc(F)c3)c2)c1	-35.2	
CCOc1ccc(C(=O)Nc2cccc(C(=O)O)c2)cc1Cl		7110 nM (active)
O=C(Nc1ccccc1C(=O)O)c1cc(S(=O)(=O)NCc2ccccc2)ccc1Cl	-4.67	
Cc1ccc(C(=O)O/N=C(\N)c2ccccn2)cc1		28.3 nM (active)
O=C(O)c1cccc(NC(=O)c2ccccc2NC(=O)c2ccco2)c1	-7.53	
Nc1ccc(C(=O)Nc2ccccc2C(=O)O)cc1		11300 nM (active)
O=C(Nc1ccccc1C(=O)O)c1cc(S(=O)(=O)Nc2cccc(F)c2)ccc1Cl	-15.1	
O=C(Nc1ccc(-c2nc3ccccc3s2)cc1)C1=COCCO1		400 nM (active)
COc1ccccc1C(=O)Nc1ccc(C(=O)Nc2ccccc2C(=O)O)cc1	14.6	
COc1c(C)cccc1C(=O)Nc1ccc(-c2nc3ccccc3s2)c(Cl)c1		7110 nM (active)
Nc1ccccc1C(=O)Nc1cccc(C(=O)O)c1		12600 nM (active)
CC(C)C(=O)Nc1cccc(C(=O)Nc2ccccc2C(=O)O)c1		17900 nM (active)
COc1ccc2nc(NC(=O)c3cccc(S(=O)(=O)N4CCOCC4)c3)sc2c1	20	
CC(=O)Nc1cccc(-c2nc3ccccc3s2)c1C	-17.2	
Cc1ccc(NS(=O)(=O)c2ccc(Cl)c(C(=O)Nc3cccc(C(=O)O)c3)c2)cc1	2.08	
COc1ccc(C(=O)Nc2ccccc2C(=O)Nc2ccccc2C(=O)O)cc1		11300 nM (active)
O=C(O)c1ccc(NC(=O)c2cccc(C(=O)Nc3ccc(C(=O)O)cc3)c2)cc1	-5.19	
O=C(Nc1ccccc1C(=O)O)c1cccc(NC(=O)c2ccc(Br)o2)c1	-13.3	

Compound	activity change, negative = inhibition [%]	Potency
COc1ccccc1C(=O)Nc1ccc(C(=O)O)cc1	4.95	
COc1ccc2nc(NC(=O)c3cnccn3)sc2c1		2000 nM (active)
O=C(O)c1cccc(NC(=O)c2cccc(S(=O)(=O)N3CCc4ccccc43)c2)c1	-7.51	
Cc1c(C)c2ccc(OCC(=O)Nc3ccccn3)c(C)c2oc1=O		40 nM (active)
COc1ccc(CC(=O)Nc2cccc(C(=O)Nc3ccccc3C(=O)O)c2)cc1OC	-7.35	
O=C(Nc1ccccc1C(=O)Nc1ccccc1C(=O)O)c1ccccc1	2.67	
O=C(Nc1ccc(Cl)cc1-c1nc2ccccc2s1)c1ccco1	4.66	
Cc1ccc2sc(-c3ccc(N)cc3)nc2c1		798 nM (active)
COc1ccc(Br)cc1C(=O)Nc1ccc(C(=O)O)cc1	-10.9	
O=C(Nc1ccccc1C(=O)O)c1cccc(S(=O)(=O)Nc2ccc(Br)cc2)c1	14	
CC(C)(C)NC(=O)c1ccccc1-c1nc2ccccc2s1	-6.17	
CC(C)(C)C(=O)Nc1ccc(-c2nc3ccccc3s2)cc1		17.9 nM (active)
Cc1ccc(C(=O)Nc2cccc(C(=O)O)c2)cc1S(=O)(=O)N1CCCC1		2250 nM (active)
O=C(Nc1ccccc1-c1nc2ccccc2s1)c1ccc(Br)o1	-19.6	
Cc1ccc(C(=O)Nc2cccc(C(=O)O)c2)cc1		2000 nM (active)
O=C(O)c1ccc(NC(=O)c2ccccc2NC(=O)c2ccccc2Cl)cc1	-8.33	
O=C(Nc1c(Cl)cc(Cl)cc1-c1nc2ccccc2s1)c1ccc(Br)o1		17900 nM (active)
COc1ccc2nc(NC(=O)c3ccc(S(=O)(=O)N4CCCC(C)C4)cc3)sc2c1 (stereo not given)	-22.2	
Nc1ccc2nc(-c3ccc(O)cc3)sc2c1		1130 nM (active)
Cc1ccc(C(=O)O/N=C(\N)c2ccccn2)c(Cl)c1		25.2 nM (active)
